# Results taken from publication PMC11062922 (Nature Chemical Biology, 2023).
# Read-outs that look alike come from different tables or passages of the source.
# Tests used:
# Set-up in all cases: species or system human, MV4-11 + K-562 + COLO205 + SK-N-BE2 + OVCAR-8
# CDC42BPG = details: read-out: apparent Kd, compound concentrations: 100 nM and 1000 nM (sheet 'Samples'), n = 1
# DDR1 = details: read-out: apparent Kd; compound concentrations: 100 nM and 1000 nM (sheet 'Samples'), CATDS: 0.140210166469808; n = 1
# DJA1 = test system: T1, DJA1; details: read-out: apparent Kd; compound concentrations: 100 nM and 1000 nM (sheet 'Samples'), CATDS: 0.100265839502576; n = 1
# T1 construct: gene DNAJA1
# FLT3 = details: read-out: apparent Kd, compound concentrations: 100 nM and 1000 nM (sheet 'Samples'), n = 1
# PIK3C3 = details: read-out: apparent Kd; compound concentrations: 100 nM and 1000 nM (sheet 'Samples'), CATDS: 0.105221440009215; n = 1
# PIK3CA = details: read-out: apparent Kd; compound concentrations: 100 nM and 1000 nM (sheet 'Samples'), CATDS: 0.28704207187710601; n = 1
# PIK3CG = details: read-out: apparent Kd; compound concentrations: 100 nM and 1000 nM (sheet 'Samples'), CATDS: 0.108238843984754; n = 1
# RET = details: read-out: apparent Kd; compound concentrations: 100 nM and 1000 nM (sheet 'Samples'), CATDS: 0.12612517113031699; n = 1
# CAMK2B = details: read-out: apparent Kd; compound concentrations: 100 nM and 1000 nM (sheet 'Samples'), CATDS: 8.8630985713884503E-2; n = 1
# FYN = details: read-out: apparent Kd; compound concentrations: 100 nM and 1000 nM (sheet 'Samples'), CATDS: 6.1091429900981202E-2; n = 1
# HCK = details: read-out: apparent Kd; compound concentrations: 100 nM and 1000 nM (sheet 'Samples'), CATDS: 0.204546800943642; n = 1
# LCK = details: read-out: apparent Kd; compound concentrations: 100 nM and 1000 nM (sheet 'Samples'), CATDS: 6.2891353750110596E-2; n = 1
# LYN = details: read-out: apparent Kd; compound concentrations: 100 nM and 1000 nM (sheet 'Samples'), CATDS: 6.1198388947790797E-2; n = 1
# MAP2K5 = details: read-out: apparent Kd; compound concentrations: 100 nM and 1000 nM (sheet 'Samples'), CATDS: 0.12646942491879101; n = 1
# MAPK14 = details: read-out: apparent Kd; compound concentrations: 100 nM and 1000 nM (sheet 'Samples'), CATDS: 5.4651958851346001E-2; n = 1
# PTK6 = details: read-out: apparent Kd; compound concentrations: 100 nM and 1000 nM (sheet 'Samples'), CATDS: 6.47566338134071E-2; n = 1
# RIPK2 = details: read-out: apparent Kd; compound concentrations: 100 nM and 1000 nM (sheet 'Samples'), CATDS: 0.112898428987699; n = 1
# RIPK3 = details: read-out: apparent Kd; compound concentrations: 100 nM and 1000 nM (sheet 'Samples'), CATDS: 6.7046149691073503E-2; n = 1
# SRC = details: read-out: apparent Kd; compound concentrations: 100 nM and 1000 nM (sheet 'Samples'), CATDS: 7.0333029214927095E-2; n = 1
# YES1 = details: read-out: apparent Kd; compound concentrations: 100 nM and 1000 nM (sheet 'Samples'), CATDS: 8.7589956864903007E-2; n = 1
# CDC42BPA = details: read-out: apparent Kd; compound concentrations: 100 nM and 1000 nM (sheet 'Samples'), CATDS: 5.2351316008414299E-2; n = 1
# CDC42BPB = details: read-out: apparent Kd; compound concentrations: 100 nM and 1000 nM (sheet 'Samples'), CATDS: 8.8336954775193793E-2; n = 1
# CIT = details: read-out: apparent Kd; compound concentrations: 100 nM and 1000 nM (sheet 'Samples'), CATDS: 4.1257824798939802E-2; n = 1
# GSK3A = details: read-out: apparent Kd; compound concentrations: 100 nM and 1000 nM (sheet 'Samples'), CATDS: 6.6590939053141299E-2; n = 1
# GSK3B = details: read-out: apparent Kd; compound concentrations: 100 nM and 1000 nM (sheet 'Samples'), CATDS: 5.7473079866645002E-2; n = 1
# LATS1 = details: read-out: apparent Kd; compound concentrations: 100 nM and 1000 nM (sheet 'Samples'), CATDS: 9.7617752181751005E-2; n = 1
# MELK = details: read-out: apparent Kd; compound concentrations: 100 nM and 1000 nM (sheet 'Samples'), CATDS: 3.9798752380349897E-2; n = 1
# PIM2 = details: read-out: apparent Kd; compound concentrations: 100 nM and 1000 nM (sheet 'Samples'), CATDS: 3.9305369436655899E-2; n = 1
# PKN1 = details: read-out: apparent Kd; compound concentrations: 100 nM and 1000 nM (sheet 'Samples'), CATDS: 5.10787631229489E-2; n = 1
# PKN2 = details: read-out: apparent Kd; compound concentrations: 100 nM and 1000 nM (sheet 'Samples'), CATDS: 0.10529576550344701; n = 1
# PKN3 = details: read-out: apparent Kd; compound concentrations: 100 nM and 1000 nM (sheet 'Samples'), CATDS: 7.5123616152450098E-2; n = 1
# PRKCD = details: read-out: apparent Kd; compound concentrations: 100 nM and 1000 nM (sheet 'Samples'), CATDS: 4.7600533204707897E-2; n = 1
# PRKCI = details: read-out: apparent Kd; compound concentrations: 100 nM and 1000 nM (sheet 'Samples'), CATDS: 3.9274053765020099E-2; n = 1
# ROCK1 = details: read-out: apparent Kd; compound concentrations: 100 nM and 1000 nM (sheet 'Samples'), CATDS: 0.30602984254096799; n = 1
# ROCK2 = details: read-out: apparent Kd; compound concentrations: 100 nM and 1000 nM (sheet 'Samples'), CATDS: 0.35552561268284599; n = 1
# RPS6KB1 = details: read-out: apparent Kd; compound concentrations: 100 nM and 1000 nM (sheet 'Samples'), CATDS: 4.4674945957763799E-2; n = 1
structure (smiles),measurement,setting,value
CN1CCN(CCCNc2nc3ccc(Oc4ccc(NC(=O)Nc5cc(C(F)(F)F)ccc5F)cc4)cc3[nH]2)CC1.Cl [GW700494A],potency estimated from few doses,CDC42BPG; CATDS: 0.120544348793502,1130 nM
same,potency estimated from few doses,DDR1,826 nM
same,potency estimated from few doses,DJA1,1780 nM
same,potency estimated from few doses,FLT3; CATDS: 0.118432535218852,1170 nM
same,potency estimated from few doses,PIK3C3,1560 nM
same,potency estimated from few doses,PIK3CA,263 nM
same,potency estimated from few doses,PIK3CG,1450 nM
same,potency estimated from few doses,RET,1020 nM
c1ccc(Oc2ccc(Nc3ccnc4cc(-c5ccc(CNCCN6CCOCC6)o5)ccc34)cc2)nc1 [GW567145X],potency estimated from few doses,CAMK2B,448 nM
same,potency estimated from few doses,FLT3; CATDS: 7.5963882735203103E-2,620 nM
same,potency estimated from few doses,FYN,1080 nM
same,potency estimated from few doses,HCK,118 nM
same,potency estimated from few doses,LCK,994 nM
same,potency estimated from few doses,LYN,1080 nM
same,potency estimated from few doses,MAP2K5,239 nM
same,potency estimated from few doses,MAPK14,1550 nM
same,potency estimated from few doses,PTK6,917 nM
same,potency estimated from few doses,RIPK2,288 nM
same,potency estimated from few doses,RIPK3,837 nM
same,potency estimated from few doses,SRC,742 nM
same,potency estimated from few doses,YES1,459 nM
NCc1ccc(-n2c(-c3nonc3N)nc3cnccc32)cc1 [SB-750140],potency estimated from few doses,CDC42BPA,660 nM
same,potency estimated from few doses,CDC42BPB,173 nM
same,potency estimated from few doses,CDC42BPG; CATDS: 4.2033135949813498E-2,1420 nM
same,potency estimated from few doses,CIT,1530 nM
same,potency estimated from few doses,GSK3A,339 nM
same,potency estimated from few doses,GSK3B,502 nM
same,potency estimated from few doses,LATS1,139 nM
same,potency estimated from few doses,MELK,1800 nM
same,potency estimated from few doses,PIM2,1910 nM
same,potency estimated from few doses,PKN1,712 nM
same,potency estimated from few doses,PKN2,118 nM
same,potency estimated from few doses,PKN3,252 nM
same,potency estimated from few doses,PRKCD,895 nM
same,potency estimated from few doses,PRKCI,1910 nM
same,potency estimated from few doses,ROCK1,16.3 nM
same,potency estimated from few doses,ROCK2,12.9 nM
same,potency estimated from few doses,RPS6KB1,1120 nM
